LYPLA2 inh = blocks human lysophospholipase 2, a PME1 counter-screen. O95372. recombinant LYPLA2, FP-Rh probe fluorescence polarization. inhibition, % at 5.9 µM. 320,000 compounds, 0.38% hits;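 active means inhibition above the screen-wide mean plus 3 SD, limit set per campaign, cut at about 26% in these data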
Fam108B inh = counter-screen for RBBP9 inhibitors: inhibitors of mouse Fam108B. recombinant Fam108B, FP-Rh probe fluorescence polarization. inhibition, % at 9.51 µM. 300,000 compounds, 0.33% hits. AID 1947;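 active means inhibition above the screen mean inhibition plus 3 SD, computed separately per campaign, cut at about 18% in these data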;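 further: inhibitors lower polarization as less probe binds the enzyme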
PREPL inhibitor = human PREPL enzyme inhibition; Q4J6C6; recombinant PREPL, fluorescence polarization activity-based probe; inhibition, % at 5.96 µM; 320,000 compounds, 0.68% hits; AID 2751; in the data active means inhibition above about 43%
GSTO1 inh = blocks human GSTO1 in RBBP9 counter-screen; P78417; recombinant GSTO1, activity-based probe fluorescence polarization; inhibition, % at 5.96 µM; 300,000 compounds, 1.1% hits; AID 1974;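 active means inhibition above the campaign mean inhibition plus 3 SD, cut at about 35% in these data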
PME-1 inh = PME-1 (human) inhibition | Q9Y570 | recombinant PME-1, FP-Rh probe fluorescence polarization | inhibition, % at 5.9 µM | 320,000 compounds, 0.53% hits;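 active means inhibition above the campaign mean of all compounds plus 3 SD, cut at about 26% in these data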;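 further: competitive labeling of PME-1 active site by serine hydrolase directed probe; inhibitors block probe labeling so polarization falls and inhibition rises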
Target sequence (Q9Y570 whole entry, looked up): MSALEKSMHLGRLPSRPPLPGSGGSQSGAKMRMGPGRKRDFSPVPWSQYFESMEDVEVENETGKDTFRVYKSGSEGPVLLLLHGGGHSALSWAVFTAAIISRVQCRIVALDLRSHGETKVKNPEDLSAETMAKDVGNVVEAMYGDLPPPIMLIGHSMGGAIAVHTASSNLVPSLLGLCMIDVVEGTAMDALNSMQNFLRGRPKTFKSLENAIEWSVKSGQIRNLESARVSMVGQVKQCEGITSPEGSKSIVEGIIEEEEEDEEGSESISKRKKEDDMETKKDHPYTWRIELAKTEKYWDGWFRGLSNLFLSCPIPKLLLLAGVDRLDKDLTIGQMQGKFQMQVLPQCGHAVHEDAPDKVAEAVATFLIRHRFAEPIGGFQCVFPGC
LYPLA1 inh = counter-screen for PME1 inhibitors: inhibitors of human LYPLA1; O75608; recombinant LYPLA1, FP-Rh probe fluorescence polarization; inhibition, % at 5.9 µM; 320,000 compounds, 0.16% hits;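 active means inhibition above the mean of all tested compounds plus 3 SD, set per campaign, cut at about 14% in these data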;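 further: inhibitors block serine hydrolase probe labeling of LYPLA1 so polarization falls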
Target sequence (O75608 whole entry, looked up): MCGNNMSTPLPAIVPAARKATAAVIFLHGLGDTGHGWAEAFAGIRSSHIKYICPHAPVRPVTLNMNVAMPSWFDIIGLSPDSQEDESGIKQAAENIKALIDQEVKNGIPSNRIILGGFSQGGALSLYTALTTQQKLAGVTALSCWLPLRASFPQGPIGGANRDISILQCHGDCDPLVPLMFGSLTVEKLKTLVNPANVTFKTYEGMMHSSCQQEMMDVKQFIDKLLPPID
GSTO1 inh conf = confirmation of human GSTO1 inhibitors. shares compounds with GSTO1 inh. recombinant GSTO1, probe fluorescence polarization. inhibition, % at 5.96 µM. 2,400 compounds, 54% hits. AID 2176;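 active means inhibition above the primary screen's cutoff, its mean inhibition plus 3 SD, cut at about 35% in these data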;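 further: loss of polarization as inhibitors block binding of rhodamine sulfonate ester activity probe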
GSTO1 ABPP inh = GSTO1 (human) inhibition by gel ABPP. shares compounds with GSTO1 inh. recombinant GSTO1, gel ABPP SE-Rh probe fluorescence. inhibition, % at 1 µM. 130 compounds, 30% hits;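 active means inhibition of the enzyme GSTO1 above about 75%, limit read from the data; inactive means inhibition below that limit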
Of the large screens only hits and unclear results are named; the others gave an inactive call (follow-up assays come after a bar, where shown). A selection: hits, their analogues and other compounds. The true share with any hit is near 2%.

CCN(CC)CCCNC1=C(Cl)C(=O)c2ccccc2C1=O	GSTO1 inh 66 | GSTO1 inh conf 47
O=C(c1cc2cc(F)ccc2[nH]1)N1CCN(C(=O)c2ccco2)CC1	none
CCN(Cc1nc2ccccc2c(=O)[nH]1)C(=O)COc1ccccc1-c1ccccc1	none (no result: Fam108B inh, GSTO1 inh)
C/C(=C/c1oc2ccc(O)cc2c1[N+](=O)[O-])N(C)C	GSTO1 inh 51.0 | GSTO1 inh conf inactive
CCOC(=O)NC1(NCC(C)C)Oc2ccccc2O1	GSTO1 inh 48 | GSTO1 inh conf inactive
O=c1cc(C(Cl)(Cl)Cl)oc2c1ccc1ccccc12	GSTO1 inh 47 | GSTO1 inh conf 80
N#C/C(=N\Nc1ccc(F)cc1)C(=O)C1CC1	none
N#CC(C#N)=C1NC2(CCCCC2)Cc2ccccc21	none
COc1ccc(C(C(=O)NC2CCCCC2)N(C(=O)CCl)c2ccc(C)cc2)cc1 (centres undefined)	GSTO1 inh 89 | GSTO1 inh conf 95 | GSTO1 ABPP inh 88
Oc1c(Br)cccc1/C=N/c1ncn[nH]1	none
O=C1Nc2ccccc2N2CCCC12 (centres undefined)	GSTO1 inh 69 | GSTO1 inh conf 77
Cc1cc(C)c(NC(=O)CSc2nc3ncc(Br)cc3[nH]2)c(Cl)c1	none
C/C(=N\NC(=O)c1cc(O)ccc1O)c1cccc(NC(=O)c2cccc(Cl)c2)c1	GSTO1 inh 55.9 | GSTO1 inh conf inactive
CCC1CCCCN1C(=O)C(=O)c1cn(CC(=O)N(CC)CC)c2ccccc12 (centres undefined)	GSTO1 inh 39.7 | GSTO1 inh conf inactive
CCCCOc1ccc(-c2ncc(C(=O)O)c(C)n2)cc1	GSTO1 inh 43.4 | GSTO1 inh conf inactive
COc1nc2ccc(C)cc2cc1-c1noc(-c2ccccc2)n1	none
Cc1ccc(N(CC2CO2)S(=O)(=O)c2ccccc2[N+](=O)[O-])cc1 (centres undefined)	GSTO1 inh 87 | GSTO1 inh conf 97 | GSTO1 ABPP inh inactive
O=C1/C(=N\S(=O)(=O)c2cccs2)C([n+]2cccc(Cc3ccccc3)c2)=C([O-])c2ccccc21	GSTO1 inh 87.0 | GSTO1 inh conf 83.1
COc1ccc(C(CC(=O)c2ccc(O)cc2)S(=O)(=O)c2ccc(C)cc2)cc1 (centres undefined)	GSTO1 inh 40 | GSTO1 inh conf inactive
CCC/C(=N/NC(=O)c1cccc(Cl)c1)c1ccccc1	none
CC(C)OP(=O)(OC(C)C)C1(NS(=O)(=O)c2ccc(Cl)cc2)C=C(Cl)C(=O)C(Cl)=C1	GSTO1 inh 62.0 | GSTO1 inh conf 43.6
O=[N+]([O-])c1ccc(O)c(C=Nc2ccc3oc(Cc4ccc(Cl)cc4)nc3c2)c1	GSTO1 inh 41 | GSTO1 inh conf inactive
CCc1cc(SC#N)cc(C)c1NC(=O)CCl	GSTO1 inh 72.4 | GSTO1 inh conf 74.5
CCCC[n+]1ccn(C2=C([O-])c3ccccc3C(=O)/C2=N\S(=O)(=O)c2ccccc2)c1	GSTO1 inh 68 | GSTO1 inh conf 66
O=C(COC(=O)c1ccc(Cl)c(S(=O)(=O)N2CCCCC2)c1)NCC1CCCO1 (centres undefined)	none
COc1ccc(N(CC2CO2)S(=O)(=O)c2ccc(C)cc2)cc1 (centres undefined)	GSTO1 inh 80.7 | GSTO1 inh conf 85.3 | GSTO1 ABPP inh inactive
O=C(CN1C(=O)NC2(CCCC2)C1=O)N1CCN(S(=O)(=O)c2cccc(C(F)(F)F)c2)CC1	none
C=CCc1cccc(/C=N/NC(=O)CNc2ccccc2OC)c1O	none
COc1ccc(NC(=O)C(OC(=O)c2ccc([N+](=O)[O-])o2)c2ccccc2)cc1Cl (centres undefined)	GSTO1 inh 50.1 | GSTO1 inh conf inactive
Cc1ccc(OCC(=O)Nc2oc(-c3ccccc3)c(-c3ccccc3)c2C#N)cc1	none
CCC1CCCCN1S(=O)(=O)c1ccc2c(c1)CCN2C(=O)C1CCC1 (centres undefined)	none
Cc1nn(C)cc1S(=O)(=O)Nc1ccc(C(F)(F)F)cc1	none
Cc1ccc2c(c1)c1c3n2CCN(C(=O)CCl)C3CCC1 (centres undefined)	GSTO1 inh 93.2 | GSTO1 inh conf 93.1 | GSTO1 ABPP inh 85.0
O=[N+]([O-])c1ccccc1S(=O)(=O)N(CC1CO1)c1ccccc1 (centres undefined)	GSTO1 inh 98 | GSTO1 inh conf 100 | GSTO1 ABPP inh inactive
O=C(O)c1ccc(CN(c2ccccc2)S(=O)(=O)c2ccccc2)cc1	none
CCOP(=O)(OCC)c1ccc2c(c1)C(=O)c1ccccc1CC2	none (no result: Fam108B inh, GSTO1 inh)
O=C(CCl)N=c1sccn1Cc1ccc(Cl)cc1Cl	GSTO1 inh 76 | GSTO1 inh conf 91
COc1ccc2cc(C3(C)NC(=O)N(CC(=O)NCCC4=CCCCC4)C3=O)ccc2c1 (centres undefined)	none
Cc1cc(C)c2[nH]c(O)c(N=NC(=S)NCC3CCCO3)c2c1 (centres undefined)	none
Cc1ccc(NC(=O)Cc2ccc3c(c2)OCCO3)cc1S(=O)(=O)N1CCCCC1	none
Cc1cccc(CN2CCN(C(=O)CCl)CC2)c1	GSTO1 inh 96.2 | GSTO1 inh conf 99.0 | GSTO1 ABPP inh inactive
CN(C)c1ccc(N=Cc2cccn2C)cc1	GSTO1 inh 83 | GSTO1 inh conf inactive
CCC(Sc1nc(C)cc(=O)[nH]1)C(=O)Nc1nc(-c2ccccc2)cs1 (centres undefined)	none
CC(=O)N1CCn2c3c(c(=O)c4cc(C)ccc42)CCC31 (centres undefined)	GSTO1 inh 73.2 | GSTO1 inh conf 56.7
CC1CC(C)(C)Nc2ccc(OC(=O)c3ccco3)cc21 (centres undefined)	GSTO1 inh 43 | GSTO1 inh conf inactive
COc1ccc(S(=O)(=O)Nc2ccc3c(c2)OCCO3)cc1OC	none
CC(N=Cc1cccc(O)c1O)c1ccccc1 (centres undefined)	GSTO1 inh 77 | GSTO1 inh conf 54
CC(C)OCCCNC1=C(Cl)C(=O)c2ccccc2C1=O	GSTO1 inh 64 | GSTO1 inh conf inactive
Cc1nnc(SCC(=O)NNC(=O)c2ccc(Br)cc2)n1C	none
Cc1ccccc1N=Cc1cccc(O)c1O	GSTO1 inh 70 | GSTO1 inh conf inactive
COc1cccc(-n2c(SCC(=O)N3CCCCC3)nc3c([nH]c4ccccc43)c2=O)c1	none
Cc1cccc(NNC(=O)c2c(F)cccc2Cl)c1	none
O=c1onc(-c2ccc(Cl)cc2Cl)n1-c1cccnc1	none
CCCn1cc(CN2CCC(n3nccc3NC(=O)c3ccc4c(c3)OCO4)CC2)c(C)n1	none
CCNC(=O)COC(=O)c1cc(-c2ccco2)nc2ccccc12	GSTO1 inh 41 | GSTO1 inh conf inactive

Screening results (PubChem BioAssay)
